According to PubChem BioAssay AID1117313 (National Center for Advancing Translational Sciences (NCATS), 2015):
Activity calls are given as the source filed them. Calls follow the shape of the full dose curve.

conditions: Ebola virus entry reporter assay, ratio channel

| SMILES | AC50 | outcome |
| --- | --- | --- |
| CC[C@H]1OC(=O)[C@H](C)[C@@H](O[C@H]2C[C@@](C)(OC)[C@@H](O)[C@H](C)O2)C(C)[C@@H](O[C@@H]2O[C@H](C)C[C@H](N(C)C)[C@@H]2O)[C@](C)(OC)C[C@@H](C)C(=O)[C@H](C)[C@@H](O)[C@]1(C)O (some centres undefined) | 4850 nM (active) | – |
| CO[C@H]1C[C@@H]2CC[C@@H](C)[C@@](O)(O2)C(=O)C(=O)N2CCCC[C@@H]2C(=O)O[C@H]([C@H](C)C[C@@H]2CC[C@H](OCCO)[C@H](OC)C2)CC(=O)[C@H](C)C=C(C)[C@@H](O)[C@@H](OC)C(=O)[C@H](C)C[C@H](C)C=CC=CC=C1C | – | inactive |
| CN1CCN(CCCN2c3ccccc3Sc3ccc(C(F)(F)F)cc32)CC1 | 2730 nM (active) | – |
| CCCNCC(O)COc1ccccc1C(=O)CCc1ccccc1 (centres undefined) | 8630 nM (active) | – |
| COc1cccc2c1C(=O)c1c(O)c3c(c(O)c1C2=O)C[C@@](O)(C(C)=O)C[C@H]3O[C@H]1C[C@H](N)[C@H](O)[C@H](C)O1 | 2730 nM (active) | – |
| C[C@]12CC[C@@H]3c4ccc(O)cc4C[C@@H](CCCCCCCCCS(=O)CCCC(F)(F)C(F)(F)F)[C@H]3[C@@H]1CC[C@@H]2O (some centres undefined) | – | inactive |
| COC1=CC(=O)C[C@@H](C)[C@]12Oc1c(Cl)c(OC)cc(OC)c1C2=O | – | inactive |
| CCC1=C[C@@H]2CN(C1)Cc1c([nH]c3ccccc13)[C@@](C(=O)OC)(c1cc3c(cc1OC)N(C)[C@H]1[C@@](O)(C(=O)OC)[C@H](OC(C)=O)[C@]4(CC)C=CCN5CC[C@]31[C@@H]54)C2 | 86.3 nM (active) | – |
| C[C@@H]1O[C@@H](O[C@H]2CC[C@@]3(C)[C@H](CC[C@@H]4[C@H]3C[C@@H](O)[C@]3(C)[C@@H](C5=CC(=O)OC5)CC[C@]43O)C2)C[C@H](O)[C@@H]1O[C@H]1C[C@H](O)[C@H](O[C@H]2C[C@H](O)[C@@H](O)[C@@H](C)O2)[C@H](C)O1 (stereo in doubt) | 1400 nM (active) | – |
| COC(=O)Nc1nc2ccc(C(=O)c3cccs3)cc2[nH]1 | 544 nM (active) | – |
| CC[C@]1(O)C[C@H]2CN(CCc3c([nH]c4ccccc34)[C@@](C(=O)OC)(c3cc4c(cc3OC)N(C=O)[C@H]3[C@@](O)(C(=O)OC)[C@H](OC(C)=O)[C@]5(CC)C=CCN6CC[C@]43[C@@H]65)C2)C1 | 137 nM (active) | – |
| Cc1nnc(C(C)C)n1C1C[C@H]2CC[C@@H](C1)N2CC[C@H](NC(=O)C1CCC(F)(F)CC1)c1ccccc1 (some centres undefined) | – | inactive |
| NCCCC(O)(P(=O)(O)O)P(=O)(O)O | – | inactive |
| CN1[C@@H]2CC[C@H]1CC(OC(c1ccccc1)c1ccccc1)C2 (some centres undefined) | 3850 nM (active) | – |
| CO[C@H]1C[C@@H]2CC[C@@H](C)[C@@](O)(O2)C(=O)C(=O)N2CCCC[C@@H]2C(=O)O[C@H]([C@@H](C)C[C@@H]2CC[C@H](O)[C@H](OC)C2)CC(=O)[C@H](C)C=C(C)[C@@H](O)[C@@H](OC)C(=O)[C@H](C)C[C@H](C)C=CC=CC=C1C | – | inactive |
| CCCSc1ccc2nc(NC(=O)OC)[nH]c2c1 | 4320 nM (active) | – |
| CN(C)CCCN1c2ccccc2CCc2ccc(Cl)cc21 | 5440 nM (active) | – |
| CC[C@]1(O)C[C@@H]2CN(CCc3c([nH]c4ccccc34)[C@@](C(=O)OC)(c3cc4c(cc3OC)N(C)[C@H]3[C@@](O)(C(=O)OC)[C@H](OC(C)=O)[C@]5(CC)C=CCN6CC[C@]43[C@@H]65)C2)C1 | 122 nM (active) | – |
| CN1CCC[C@@H]1CCO[C@](C)(c1ccccc1)c1ccc(Cl)cc1 | 1530 nM (active) | – |
| COC(=O)Nc1nc2ccc(C(=O)c3ccccc3)cc2[nH]1 | 3430 nM (active) | – |
| CC[C@H]1OC(=O)[C@H](C)[C@@H](O[C@H]2C[C@@](C)(OC)[C@@H](O)[C@H](C)O2)[C@H](C)[C@@H](O[C@@H]2O[C@H](C)C[C@H](N(C)C)[C@@H]2O)[C@](C)(O)C[C@@H](C)CN(C)[C@H](C)[C@@H](O)[C@]1(C)O | 3060 nM (active) | – |
| CN(C)CCOc1ccc(/C(=C(/CCCl)c2ccccc2)c2ccccc2)cc1 | 1090 nM (active) | – |
| CCN(CC)CCNC(=O)c1c(C)[nH]c(/C=C2\C(=O)Nc3ccc(F)cc32)c1C | 1530 nM (active) | – |
| CCCCc1oc2ccc(NS(C)(=O)=O)cc2c1C(=O)c1ccc(OCCCN(CCCC)CCCC)cc1 | 2430 nM (active) | – |
